Test [1] in a line: Cell Viability - LYMP2-018 (AID 985). Note: nearly all actives have a fitted effect of over 50% in size. Note: potency is the fitted concentration of half-maximal effect. To be noted: LYMP2-018 lymphoblastoid cells, viability (qHTS); series mostly up to 92.2 µM. The method in brief:
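In this qHTS viability assay, cells are treated for 24 hr and cellular ATP is quantified by luciferase-based luminescence, with tetraoctylammonium bromide as positive control.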
A general note: In qHTS, concentration-response curves come from the screen itself.

Test [2] is described as follows: Cell Viability - LYMP2-022 (AID 987). Note: nearly all actives have a fitted effect of over 55% in size. Note: potency is the fitted concentration of half-maximal effect. As to conditions: LYMP2-022 lymphoblastoid cell viability; series mostly up to 92.2 µM. Put shortly: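 In this qHTS cytotoxicity screen, compound titrations were incubated 24 hr at 37 C with human lymphoblastoid cells in complete medium. Luciferase-based ATP luminescence provided the viability signal.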
Test [3] concerns the target Alpha-galactosidase A (Homo sapiens) (UniProt P06280). The experiment in a line: Counterscreen for Glucocerebrosidase Inhibitors: qHTS Assay for Human alpha-Galactosidase at pH 4.5 (AID 992). As to conditions: purified enzyme, fluorogenic substrate; series mostly up to 76.9 µM. Put shortly: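 Each compound is preincubated briefly with 2 nM enzyme before substrate addition (80 uM); plates then sit 20 min at ambient temperature, are quenched with 1M NaOH/1M glycine, and read fluorometrically.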
Background: A counterscreen serves to expose hits that act by an unwanted route or on another target.

Test [4] can be described thus: Cell Viability - LYMP2-009 (AID 968).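 Note: cells exposed to compound for 24 h at 37 °C; nearly all actives have a fitted effect of over 55% in size.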 Note: potency is the fitted concentration of half-maximal effect. As to conditions: LYMP2-009 lymphoblastoid cell viability; series mostly up to 92.2 µM.
The nature of test [5]: Cell Viability - LYMP2-013 (AID 970).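 Note: cells exposed to compound for 24 h at 37 °C; nearly all actives have a fitted effect of over 55% in size.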 Note: potency is the fitted concentration of half-maximal effect. As to conditions: LYMP2-013 lymphoblastoid cells viability; series mostly up to 92.2 µM. The method in brief: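 In complete culture medium, human lymphoblastoid cells were dosed for 24 hr at 37 C, with tetraoctylammonium bromide (6.4pM to 92 uM) as positive control. Viability reflects luciferase-based ATP signal; AC50 derived from concentration-response curves.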

Test [6] is described as follows: Cell Viability - LYMP2-015 (AID 971). Note: nearly all actives have a fitted effect of over 55% in size. Note: potency is the fitted concentration of half-maximal effect. To be noted: LYMP2-015 lymphoblastoid cell viability; series mostly up to 92.2 µM. The method in brief: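 AC50 values reflect Hill-model fits of ATP-based luminescence (CellTiter-Glo) from a human lymphoblastoid line, 2500 cells/well, treated 24 hr at 37 C.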
Test [7] is described as follows: Cell Viability - LYMP2-017 (AID 972). Note: potency is the fitted concentration of half-maximal effect. As to conditions: LYMP2-017 lymphoblastoid cell viability; series mostly up to 92.2 µM. Put shortly: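 In this qHTS format, lymphoblastoid cells in complete medium receive test compound for a day at 37 C before ATP content is quantified by luciferase luminescence. Reported AC50 figures come from standard Hill-equation curve fitting.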

A short description of test [8]: Cell Viability - LYMP2-019 (AID 973). Note: potency is the fitted concentration of half-maximal effect. To be noted: LYMP2-019 lymphoblastoid cell line viability; series mostly up to 92.2 µM. The method in brief: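 AC50 values come from Hill-equation modelling of qHTS concentration-response curves, where viability is measured as luciferase-based ATP luminescence in the lymphoblastoid line after 24 hr compound exposure in complete culture medium.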

A short description of test [9]: Cell Viability - LYMP2-021 (AID 974). Note: potency is the fitted concentration of half-maximal effect. As to conditions: LYMP2-021 lymphoblastoid cells viability; series mostly up to 92.2 µM. Put shortly:
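In qHTS format, compounds are tested against 2500 lymphoblastoid cells per well for 24 h; viable cell number is inferred from ATP-driven luciferase light, and Hill-equation fitting yields AC50 values.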

A short description of test [10]: Cell Viability - LYMP2-023 (AID 975). Note: potency is the fitted concentration of half-maximal effect. To be noted: LYMP2-023 lymphoblastoid cell viability; series mostly up to 92.2 µM. Put shortly: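 In this qHTS, ATP-based luciferase luminescence (CellTiter-Glo) is quantified in human lymphoblastoid cells after 24 hr compound treatment at 37 C; tetraoctylammonium bromide serves as positive control. Concentration-response curves are Hill-fitted to give AC50.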

A short description of test [11]: Cell Viability - LYMP2-025 (AID 976).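 Note: cells exposed to compound for 24 h at 37 °C.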 Note: potency is the fitted concentration of half-maximal effect. To be noted: LYMP2-025 lymphoblastoid cell viability; series mostly up to 92.2 µM. The method in brief:
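Luminescent ATP readout after 24 hr treatment of a human lymphoblastoid line (LYMP2-025, 2500 cells/well, 37 C). Reagent developed 30 min at room temperature; AC50 fitted with the Hill equation.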

Test [12] can be described thus: Cell Viability - LYMP2-006 (AID 978).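 Note: cells exposed to compound for 24 hours; nearly all actives have a fitted effect of over 60% in size.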 Note: potency is the fitted concentration of half-maximal effect. As to conditions: LYMP2-006 lymphoblastoid cell viability, qHTS; series mostly up to 92.2 µM. The method in brief: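 In this cytotoxicity screen, the human lymphoblastoid line grew in complete medium with test compounds for 24 hr at 37 C. Cellular ATP served as the viability signal.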
Test [13] is described as follows: Cell Viability - LYMP2-007 (AID 979).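 Note: cells exposed to compound for 24 h before reading; nearly all actives have a fitted effect of over 60% in size.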 Note: potency is the fitted concentration of half-maximal effect. As to conditions: LYMP2-007 lymphoblastoid cell viability; series mostly up to 92.2 µM. Put shortly:
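Measured via luciferase-based ATP quantitation: lymphoblastoid cells, 24 hr compound exposure at 37 C, AC50 from Hill fits.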

The nature of test [14]: Cell Viability - LYMP2-008 (AID 980). Note: nearly all actives have a fitted effect of over 60% in size. Note: potency is the fitted concentration of half-maximal effect. As to conditions: LYMP2-008 lymphoblastoid cell viability, qHTS; series mostly up to 92.2 µM. The method in brief: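 Measured: ATP-dependent luminescence, proportional to viable cell number, in human lymphoblastoid cells treated 24 hr with compound in complete culture medium. Values are AC50s from Hill-equation modelling of qHTS titrations.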

Test [15] is described as follows: Cell Viability - LYMP2-010 (AID 981). Note: potency is the fitted concentration of half-maximal effect. To be noted: LYMP2-010 lymphoblastoid cell viability, qHTS; series mostly up to 92.2 µM. Put shortly: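 This 24 hr viability screen uses LYMP2-010 lymphoblastoid cells, quantifies ATP via luciferase luminescence, and derives AC50 from Hill fits of qHTS concentration-response data.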
A short description of test [16]: Cell Viability - LYMP2-012 (AID 982). Note: potency is the fitted concentration of half-maximal effect. To be noted: LYMP2-012 lymphoblastoid cell viability qHTS; series mostly up to 92.2 µM.
Test [17] can be described thus: Cell Viability - LYMP2-014 (AID 983).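 Note: cells exposed to compound for 24 h at 37 °C; nearly all actives have a fitted effect of over 50% in size.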 Note: potency is the fitted concentration of half-maximal effect. As to conditions: LYMP2-014 lymphoblastoid cells, viability qHTS; series mostly up to 92.2 µM. The method in brief: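 Quantitative HTS in lymphoblastoid cells: 24 hr compound exposure, then CellTiter-Glo ATP luminescence. Positive control was tetraoctylammonium bromide, 6.4pM to 92 uM.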
Test [18] is described as follows: Cell Viability - LYMP2-016 (AID 984). Note: potency is the fitted concentration of half-maximal effect. To be noted: LYMP2-016 lymphoblastoid cell viability, qHTS; series mostly up to 92.2 µM. The method in brief: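 Concentration-dependent ATP depletion measured in LYMP2-016 lymphoblastoid cells, 24 h, 37 C; luciferase-based luminescent detection; Hill-equation AC50.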
A short description of test [19]: Cell Viability - LYMP2-020 (AID 986). Note: potency is the fitted concentration of half-maximal effect. To be noted: series mostly up to 92.2 µM. Put shortly:
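Cells at 2500 per well receive a 24 hr compound exposure at 37 C. Viability is measured as ATP-dependent luciferase luminescence, with AC50 modeled from qHTS concentration-response curves.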

A short description of test [20]: Cell Viability - LYMP2-026 (AID 989).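 Note: cells exposed to compound for 24 h at 37 °C; nearly all actives have a fitted effect of over 50% in size.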 Note: potency is the fitted concentration of half-maximal effect. As to conditions: LYMP2-026 lymphoblastoid cell viability, qHTS; series mostly up to 92.2 µM. Put shortly: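 Acute toxicity screen in complete culture medium, with 24 hr compound exposure at 37 C. Viability read as cellular ATP via luciferase reaction, with tetraoctylammonium bromide (6.4pM to 92 uM) as positive control.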

Records with an inconclusive call do not appear. Calls of active or inactive are those of the source. Calls come from the whole dose curve; as a rule, active = well fitted curve in the direction sought with a large enough effect; inconclusive = small, poorly fitted or top-dose-only effect, or another doubt; inactive = no such curve, though single readings can be large; an effect the other way counts as inactive or inconclusive.

Sequence of Alpha-galactosidase A (Homo sapiens) (P06280 whole entry, looked up): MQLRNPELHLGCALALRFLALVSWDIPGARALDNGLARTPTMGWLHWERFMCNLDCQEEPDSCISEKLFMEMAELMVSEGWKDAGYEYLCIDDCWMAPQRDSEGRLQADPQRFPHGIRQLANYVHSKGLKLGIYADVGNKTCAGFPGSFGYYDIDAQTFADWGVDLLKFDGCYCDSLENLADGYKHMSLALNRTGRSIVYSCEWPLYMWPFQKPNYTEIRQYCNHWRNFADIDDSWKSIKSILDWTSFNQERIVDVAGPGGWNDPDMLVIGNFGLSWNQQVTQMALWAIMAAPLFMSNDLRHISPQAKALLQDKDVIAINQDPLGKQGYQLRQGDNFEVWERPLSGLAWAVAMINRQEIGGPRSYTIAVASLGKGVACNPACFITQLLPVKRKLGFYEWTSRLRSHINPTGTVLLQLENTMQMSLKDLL

For `c1cnc2c(c1)ccc1cccnc12`, the Potency in test [1] is 25.1 µM (active); in [2], 12.6 µM (active).
Regarding `O=C(Nc1cccc(C(=O)Nc2ccc(S(=O)(=O)O)c3cc(S(=O)(=O)O)cc(S(=O)(=O)O)c23)c1)Nc1cccc(C(=O)Nc2ccc(S(=O)(=O)O)c3cc(S(=O)(=O)O)cc(S(=O)(=O)O)c23)c1`, the compound was called inactive in [3].
Same read-out and setting: then `O=C(O)CC[C@@H](C(=O)O)N1C(=O)c2ccccc2C1=O`, with “inactive”.
As for `COc1cc(CNC(=O)CCCC/C=C/C(C)C)ccc1O`, the Potency result in [4], in [5], in [6], in test [7], in test [8] and in test [9] was “inactive” each time. The Potency result in [10], in test [11], in test [12], in test [13], in [14] and in [15] was “inactive” throughout. In addition, the Potency result in [16], in [17], in [18], in test [19], in test [2] and in test [20] was “inactive” in each case.
For the compound `Nc1ccc([N+](=O)[O-])cc1O`, the Potency entry in test [4], in test [5], in [6], in test [7], in [8] and in test [9] was “inactive” each time. Further, the Potency entry in [10], in test [11], in test [12], in [13], in test [14] and in test [15] was “inactive” each time. For the same compound, the Potency entry in [16], in [17], in test [18], in [1], in test [19] and in test [2] was “inactive” throughout. For the same compound, the Potency result in test [20] is “inactive”.
For the compound `CN(C)c1ccc(C(=C2C=CC(=[N+](C)C)C=C2)c2ccccc2)cc1`, the Potency is 0.398 µM (active) in test [4]; 0.501 µM (active) in test [5]; 0.316 µM (active) in test [6]; 0.501 µM (active) in [7]; 0.501 µM (active) in test [8]; 0.398 µM (active) in [9]. In addition, the Potency in [10] is 0.398 µM (active); in [11], 0.501 µM (active); in [12], 0.501 µM (active); in test [13], 0.251 µM (active); in test [14] it was 0.316 µM (active); in test [15] it was 0.251 µM (active). For the same compound, the Potency is 0.158 µM (active) in test [16]; 0.251 µM (active) in test [17]; 0.501 µM (active) in test [18]; 0.199 µM (active) in test [1]; 0.316 µM (active) in test [19]; 0.126 µM (active) in test [2]. For the same compound, in test [20], the Potency was 0.316 µM (active).
As to `Nc1ccc(O)c(C(=O)O)c1`, the Potency result in test [4], in test [5], in test [6], in [7], in test [8] and in test [9] was “inactive” throughout. Further, the Potency entry in test [10], in test [11], in [12], in test [13], in [14] and in test [15] was “inactive” throughout. The Potency entry in test [16], in test [17], in [18], in test [1], in test [19] and in test [2] was “inactive” each time. The Potency result in test [20] is “inactive”.
`O=C(O)/C=C\C(=O)O`: the Potency result in test [4], in test [5], in [6], in test [7], in test [8] and in test [9] was “inactive” in each case. Also, the Potency entry in [10], in [11], in [12], in test [13], in test [14] and in test [15] was “inactive” each time. Moreover, the Potency result in test [16], in [17], in [18], in test [1], in test [19] and in [2] was “inactive” throughout. In addition, in test [20], the Potency entry was “inactive”.
As to `Cn1cc(C2=C(c3ccc(Cl)cc3Cl)C(=O)NC2=O)c2ccccc21`, in test [3], the compound was classed as inactive.
